Results taken from PubChem BioAssay AID602384 (National Center for Advancing Translational Sciences (NCATS), 2012).
The source made the active and inactive calls. Calls come from the whole dose curve; as a rule, active = well fitted curve in the direction sought with a large enough effect; inactive = no such curve, though single readings can be large or run the other way.

Each compound was assayed against Pyruvate kinase PKM (Homo sapiens) (UniProt P14618) (assay: qHTS for Activators of Human Muscle Isoform 2 Pyruvate Kinase: Extended Characterization). Conditions: purified PKM2, ATP production, Kinase-Glo luminescence.
Chain of Pyruvate kinase PKM (Homo sapiens) (P14618 whole entry, looked up, canonical isoform): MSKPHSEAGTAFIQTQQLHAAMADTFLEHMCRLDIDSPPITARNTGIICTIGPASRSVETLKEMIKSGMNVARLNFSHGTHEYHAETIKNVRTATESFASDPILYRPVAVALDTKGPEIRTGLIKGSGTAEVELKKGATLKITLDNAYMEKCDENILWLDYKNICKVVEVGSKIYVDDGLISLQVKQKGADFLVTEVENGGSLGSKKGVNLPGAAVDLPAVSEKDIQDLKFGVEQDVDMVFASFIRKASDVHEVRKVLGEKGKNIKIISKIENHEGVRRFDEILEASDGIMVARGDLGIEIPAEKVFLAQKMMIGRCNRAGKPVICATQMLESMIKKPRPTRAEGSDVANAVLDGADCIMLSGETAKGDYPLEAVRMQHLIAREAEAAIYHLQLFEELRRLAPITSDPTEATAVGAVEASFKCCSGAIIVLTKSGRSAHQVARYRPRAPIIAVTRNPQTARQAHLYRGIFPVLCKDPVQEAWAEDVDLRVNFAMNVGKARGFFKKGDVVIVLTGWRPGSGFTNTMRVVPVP
Description: Human pyruvate kinase muscle 2 (hPK-M2) enzyme was supplied as a highly purified (>95% pure) preparation from Harvard Medical School and assayed for its ability to generate ATP from ADP using phosphoenolpyruvate (PEP) as a substrate. ATP generation was detected in a coupled reaction by luciferase-mediated luminescence, an ATP-dependent process. Pyruvate kinase substrates, PEP and ADP, were present in the assay at Km and approximately 10-fold below Km respectively. The enzyme was assayed at an intermediate level of activity to screen for both inhibitors and activators. NIH Chemical Genomics Center [NCGC] NIH Molecular Libraries Probe Centers Network [MLPCN] MLPCN Grant: MH085679 Assay Submitter (PI): Matthew G. Vander Heiden, Harvard Medical School
Three uL of substrate mix (at r.t.) in assay buffer (50 mM Imidazole pH7.2, 50 mM KCl, 7 mM MgCl2, 0.01% Tween 20, 0.05% BSA) was dispensed into white solid bottom 1,536 well microtiter plates so that the final concentrations of substrates in the assay were 0.1 mM ADP and 0.5 mM PEP. 23 nL of compound were delivered by a pin tool and 1 uL of enzyme mix (final concentration of 0.1 nM) in assay buffer (4 degree Celsius) was added. Plates were incubated at room temperature for 1 hour. Two uL of detection mix (Kinase-Glo, Promega; at 4 degree Celsius protected from light) was added and luminescence read by a ViewLux (Perkin Elmer) at 1 second exposure/plate. Data were normalized to the uninhibited (column 3) and AC100 inhibition (no enzyme in column 2). To monitor activation, the first column contained a titration of the activator, NCGC00031955-03 (16-point 1:2 dilutions in duplicate starting at 57 uM) and the first 16 rows of column 4 contained 57 uM of NCGC00031955-03.
For `Cc1cc2c(s1)c1cnn(Cc3ccc(F)cc3F)c(=O)c1n2C`, the Potency was 891 nM (active). In the case of `Cc1cc2c(s1)c1cnn(Cc3cc(F)ccc3F)c(=O)c1n2C`, the Potency is reported as 1120 nM (active). In the case of `Cc1cc2c(s1)c1cnn(Cc3c(Cl)ccc(C)c3F)c(=O)c1n2C`, the Potency is reported as 1260 nM (active). In the case of `COc1cccc(Cn2ncc3c4sc(S(C)=O)cc4n(C)c3c2=O)c1` (stereo not given), the Potency is reported as 73 nM (active). For `Cc1cc2c(s1)c1cnn(Cc3cc(F)c(F)cc3F)c(=O)c1n2C`, the Potency was 1120 nM (active).
